5 molecules from PubChem BioAssay AID905 (National Center for Advancing Translational Sciences (NCATS), 2007) can be followed below.

SMILES strings stand for the structures. Some of the results follow. Inconclusive results are not listed. Active and inactive are the calls of the source. Calls follow the shape of the dose curve; as a rule, active = well fitted curve in the direction sought with a large enough effect; inconclusive = small, poorly fitted or top-dose-only effect, or another doubt; inactive = no such curve, though single readings can be large or run the other way.

The assay is described as follows: Cell Viability - CRE-beta lactamase CHO cell - 24 hr assay. Particulars: CRE-bla CHO viability, ATP luminescence; series mostly up to 46.1 µM. An excerpt:
NIH Molecular Libraries Screening Centers Network [MLSCN] NIH Chemical Genomics Center [NCGC] National Institutes of Environmental Health Sciences [NIEHS] National Toxicology Program [NTP] MLSCN Grant: 1X01MH079867-01 Assay Provider: Marshall W. Nirenberg, U.S. National Heart, Lung and Blood Institute NCGC Assay Overview: We have developed a 1536-well cell-based assay for quantitative high throughput screening (qHTS) against a number of cell lines to determine in vitro cytotoxicity of small molecules. This particular assay uses CRE-bla CHO cell line from Invitrogen.
NCGC Assay Protocol Summary: The CellTiter-Glo luminescent cell viability assay (Promega) is a homogeneous method to measure the number of viable cells in culture. The end point readout of this assay is based on quantitation of intracellular ATP, an indicator of metabolic activity, using the luciferase reaction. Luciferase catalyzes the oxidation of beetle Luciferin to oxyluciferin and light in the presence of ATP. The luminescent signal is proportional to amount of ATP present. Using the CellTiter-Glo luminescent cell viability assay, the amount of cellular ATP was measured in the CRE-bla CHO cell line with complete culture medium following compound treatment for 24 hours. The assay was performed in opaque white Kalypsys 1536-well plates. In the screen, tamoxifen was used as positive control. The selected compounds were measured for their ability to cause acute toxicity in the cell line, as reflected by a decrease in intracellular ATP levels, in a concentration-dependent manner. Data were normalized to the controls for basal activity (DMSO only) and 100% inhibition (100 uM tamoxifen). AC50 values were determined from concentration-response data modeled with the standard Hill equation. NCGC Assay Protocol Summary 1. Reagent; 5 uL; 2000 CHO cells/well 2. Time; overnight; 37 C incubation 3. Compounds; 23 nL; 5.9 nM to 46 uM 4. Controls; 23 nL; Tamoxifen 4.5 nM to 92 uM 5. Time; 24 hr; 37 C incubation 6. Reagent; 5 uL; CellTiter Glo reagent 7. Time; 20 min; Room Temperature 8. Detection; Luminescence; Viewlux plate reader Keywords: cell viability, cytotoxicity, CHO cell line, luminescence, MLSMR, MLSCN, NIH Roadmap, qHTS, NCGC
`CCc1nc(Nc2ccc3nccnc3c2)c2oc3ccccc3c2n1`: the molecule was classed as inactive.

With `COc1ccc(CCNC(=O)CSc2nc(C)nc3c2oc2ccccc23)cc1OC`, the result was inactive. As to `Cc1nn(-c2ccccc2)c2sc(C(=O)N(Cc3ccco3)C(C)C(=O)NC(C)(C)C)cc12` (stereo not given), the molecule was classed as inactive. The entry for `Cc1nc(SCC(=O)Nc2cc(C)on2)c2c3c(sc2n1)CCCC3` is “inactive”; for `CC1CCc2sc3nc(N4CCN(CCO)CC4)n4ncnc4c3c2C1` (stereo not given) it is “inactive”.
